In the library only some 1.3% were active in any assay of this set; here they are far more common.
F-actin modifier: modifiers of F-actin cytoskeleton organization, primary screen, imaging, HUVEC, phalloidin staining, high-content imaging | actives 0.18% (n = 91,000) | HUVEC TNFa F-actin phalloidin imaging | inhibition, % at 2 µM;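 active means inhibition above the batch mean plus 3 SD and confirmed as a hit by visual image inspection, cut at about 30% in these data, passing the limit was not always enough; inconclusive means above the inhibition threshold but rejected on visual inspection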
S1P2 antag: human S1P2 receptor antagonists, primary screen, cell-based | inhibition, % at 5 µM | Sphingosine 1-phosphate receptor 2 (Homo sapiens), O95136 | cell-based S1P2 antagonist assay, inhibition at 5 uM | actives 0.21% (n = 97,000); in the data active means inhibition above about 45%;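 further: CRE beta-lactamase reporter cells expressing human S1P2 stimulated with S1P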
Target sequence (O95136 whole entry, looked up): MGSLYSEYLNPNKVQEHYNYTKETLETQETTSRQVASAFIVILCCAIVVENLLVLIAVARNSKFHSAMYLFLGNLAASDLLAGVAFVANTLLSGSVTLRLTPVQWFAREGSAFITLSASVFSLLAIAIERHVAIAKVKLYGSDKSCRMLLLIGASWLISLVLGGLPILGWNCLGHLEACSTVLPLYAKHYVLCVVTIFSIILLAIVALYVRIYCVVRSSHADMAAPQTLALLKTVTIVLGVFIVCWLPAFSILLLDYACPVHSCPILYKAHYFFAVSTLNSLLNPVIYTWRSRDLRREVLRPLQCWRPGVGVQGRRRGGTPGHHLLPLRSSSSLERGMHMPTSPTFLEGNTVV
GALR2 blocker: GALR2 antagonists in receptor-expressing cells, primary screen; Galanin receptor type 2 (Homo sapiens), O43603; inhibition, % at 4 µM; AID 828, 2007; antagonist mode; actives 0.39% (n = 140,000); in the data active means inhibition above about 27%;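 further: cells stimulated with galanin 1-16 at roughly its EC80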
GALR2 ag: GALR2 receptor agonists, primary screen, cell-based; Galanin receptor type 2 (Homo sapiens), O43603; GALR2-expressing cells, agonist activation read-out; activation, % (concentration not given with the values); actives 0.48% (n = 140,000); in the data active means activation above about 5%, passing the limit was not always enough
S1P2 agonist: S1P2 receptor agonists, primary screen, cell-based; actives 0.46% (n = 97,000); activation, % at 4.5 µM; AID 729, 2007; Sphingosine 1-phosphate receptor 2 (Homo sapiens), O95136; S1P2-expressing cell line, agonist reporter read-out; in the data active means activation above about 16%
Hits are given with their value.

`Cn1c(=O)[nH]c(=O)c2c1nc(N(CCO)Cc1ccccc1)n2CCCc1ccccc1` gave F-actin modifier inactive, S1P2 antag inactive, GALR2 blocker inactive, GALR2 ag inactive and S1P2 agonist inactive.
For Cc1cc(-c2cc(-c3ccc(Cl)cc3)nc(N)c2C#N)co1 the results were F-actin modifier inactive, S1P2 antag inactive, GALR2 blocker inactive, GALR2 ag 9.9 and S1P2 agonist 19.
For COc1ccc(CCNC(=O)CC2SC(=NCCc3ccccc3)NC2=O)cc1 (stereo unspecified) the results were GALR2 blocker inactive and GALR2 ag inactive.
`CCOC(=O)N1CCN(c2ccc(C(=O)CC)cc2F)CC1` gave F-actin modifier inactive, S1P2 antag inactive, GALR2 blocker inactive, GALR2 ag inactive and S1P2 agonist inactive.
Screening CCOC(=O)c1sc2c(c1C)C(c1cccs1)C1=C(CCCC1=O)N2 (stereo unspecified) returned F-actin modifier inactive, S1P2 antag inactive, GALR2 blocker inactive, GALR2 ag 9.2 and S1P2 agonist 31.
Screening COc1ccc(N2CC(NC(=O)NCCC(C)C)CC2=O)cc1 (stereo unspecified) returned GALR2 blocker inactive and GALR2 ag inactive.
COc1ccc(NC(=O)CSc2nc3sc(C)c(C)c3c(=O)n2Cc2ccco2)cc1 was read as F-actin modifier inactive, S1P2 antag inactive, GALR2 blocker inactive, GALR2 ag inactive and S1P2 agonist inactive.
CCn1c(C)cc(/C=C2/NC(=O)N(CC(=O)Nc3cccc(C)c3)C2=O)c1C was read as GALR2 blocker inactive and GALR2 ag 8.0.
For COc1ccccc1CNC(=O)CSc1nc(N)c(C#N)c(-c2cccs2)c1C#N the results were F-actin modifier inactive, S1P2 antag inactive, GALR2 blocker inactive, GALR2 ag inactive and S1P2 agonist inactive.
CCN1C(=O)/C(=C\c2cn(CCC#N)nc2-c2ccc(F)cc2)SC1=S was read as GALR2 blocker inactive and GALR2 ag inactive.
Screening Cc1ncc(CO)c2cc(C(N)=O)c(=Nc3ccccc3)oc12 returned F-actin modifier 36, S1P2 antag inactive, GALR2 blocker inactive, GALR2 ag inactive and S1P2 agonist inactive.
CCOc1ccccc1NC(=S)N1CCC(c2nc3ccccc3o2)CC1 was read as GALR2 blocker inactive and GALR2 ag inactive.
For Cc1ccc(/C=N/NC(=O)CC(=O)NCc2cccnc2)cc1 the results were GALR2 blocker inactive and GALR2 ag inactive.
`CCOC(=O)C1=C(C)NC2=C(C(=O)CCC2)C1c1cccs1` (stereo unspecified) gave S1P2 antag inactive, GALR2 blocker inactive, GALR2 ag inactive and S1P2 agonist inactive.
For Cc1ccc(-c2nc(CSCC(=O)NCCN3CCN(Cc4ccccc4)CC3)c(C)o2)cc1 the results were F-actin modifier inactive, S1P2 antag 47, GALR2 blocker inactive, GALR2 ag inactive and S1P2 agonist inactive.
`COc1ccc(Nc2nc(N3CCCCC3)c3ccccc3n2)cc1` gave F-actin modifier inactive, S1P2 antag 56, GALR2 blocker inactive, GALR2 ag inactive and S1P2 agonist inactive.
C=CCn1c(SCC(=O)NC(=O)NCc2ccco2)nc2sc(C)c(C)c2c1=O was read as F-actin modifier inactive, S1P2 antag inactive, GALR2 blocker inactive, GALR2 ag 6.2 and S1P2 agonist inactive.
`c1ccc2c(c1)[nH]c1c(N3CCSCC3)ncnc12` gave S1P2 antag 48, GALR2 blocker 32, GALR2 ag inactive and S1P2 agonist inactive.
CCOc1cc(C(=O)OCC(=O)c2c[nH]c3ccccc23)ccc1OCC(=O)N1CCOCC1 was read as F-actin modifier inactive, S1P2 antag inactive, GALR2 blocker inactive, GALR2 ag inactive and S1P2 agonist inactive.
Clc1ncnc2c1oc1ccccc12 was read as F-actin modifier inactive, S1P2 antag inactive, GALR2 blocker inactive, GALR2 ag inactive and S1P2 agonist inactive.
Cc1cc(-n2c(=O)c(C#N)cc3c(=O)n4ccccc4nc32)no1 was read as GALR2 blocker inactive and GALR2 ag 31.
For O=C(Nc1ccc2c(c1)OCO2)c1cnn2cccnc12 the results were F-actin modifier inactive, S1P2 antag inactive, GALR2 blocker inactive, GALR2 ag 374 and S1P2 agonist inactive.
Screening O=C(Nc1ccccc1)OC1CCS(=O)(=O)C1 (stereo unspecified) returned GALR2 blocker inactive and GALR2 ag inactive.
For COc1cc2c(cc1OC)/C(=C/C#N)NC(C)(C)C2 the results were F-actin modifier inconclusive, S1P2 antag inactive, GALR2 blocker inactive, GALR2 ag inactive and S1P2 agonist 25.6.
Cc1cccc(-n2c(C)nc3cc(C(=O)NCc4ccc5c(c4)OCO5)ccc32)c1 was read as GALR2 blocker inactive and GALR2 ag inactive.
`CC(C)Cn1c(N)c(C(=O)CSc2ccc3c(c2)OCCO3)c(=O)n(C)c1=O` gave F-actin modifier inactive, S1P2 antag 54.1, GALR2 blocker inactive, GALR2 ag inactive and S1P2 agonist inactive.
CC(C)c1ccc(/C=N/Nc2cc(N3CCOCC3)nc(N3CCOCC3)n2)cc1 was read as GALR2 blocker inactive and GALR2 ag inactive.
For Cc1cc(C)n2cc(CSc3nnnn3-c3ccc(Cl)cc3)nc2n1 the results were F-actin modifier inactive, S1P2 antag inactive, GALR2 blocker inactive, GALR2 ag inactive and S1P2 agonist 106.
Clc1ccc(-c2ccc(/C=N/Nc3cc(N4CCOCC4)nc(N4CCOCC4)n3)o2)cc1 was read as F-actin modifier inactive, S1P2 antag inactive, GALR2 blocker inactive, GALR2 ag 30 and S1P2 agonist 54.
Screening N#Cc1c(N)nc(SCC(=O)NCc2ccc3c(c2)OCO3)c(C#N)c1-c1cccs1 returned F-actin modifier 60, S1P2 antag inactive, GALR2 blocker inactive, GALR2 ag inactive and S1P2 agonist inactive.
CCOc1cccc(Nc2cc3n(c(=O)n2)CCc2cc(OC)c(OC)cc2-3)c1 was read as F-actin modifier inactive, S1P2 antag inactive, GALR2 blocker inactive, GALR2 ag inactive and S1P2 agonist 29.
CCCCS(=O)(=O)/C=C\C=C/S(=O)(=O)CCCC was read as F-actin modifier inactive, S1P2 antag 97.1, GALR2 blocker 104.4, GALR2 ag inactive and S1P2 agonist inactive.
Cc1ccc(C)c(NC(=S)NC(NC(=O)Cc2cccc3ccccc23)C(Cl)(Cl)Cl)c1 (stereo unspecified) was read as F-actin modifier inactive, S1P2 antag inactive, GALR2 blocker inactive, GALR2 ag inactive and S1P2 agonist 26.
CCn1c(N)c(C(=O)NCC2CCCO2)sc1=S (stereo unspecified) was read as F-actin modifier inactive, S1P2 antag inactive, GALR2 blocker inactive, GALR2 ag inactive and S1P2 agonist inactive.
`Cc1cccc(-n2ncc3c(NC(C)C)ncnc32)c1` gave GALR2 blocker 27.0 and GALR2 ag inactive.
Screening CCCCN1C(=O)Cc2c1nc(N)c1c(N)nc(N(CCC)CCC)c(C#N)c21 returned F-actin modifier inactive, S1P2 antag inactive, GALR2 blocker inactive, GALR2 ag inactive and S1P2 agonist inactive.

Screening results: PubChem, several laboratories
